Drawing on PubChem BioAssay (NCI), this text covers growth for 40 molecules.

Compounds without any hit were thinned out: in the full panel of roughly 83,000, 20% have a hit.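 Single-dose data. Exposure time 48 hours. Values below 10 considered active.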 Active and inactive are the calls of the source.

The assay deals with HL-60(TB) leukemia. Put plainly: NCI-60 one-dose screen, 48 h (100 = growth as untreated, 0 = no growth, -100 = all killed). The following applies: 10 µM unless noted.
On to `O=C1NC2C=CC=CC2/C1=C1/SC(=S)N(C2CC(=O)N(c3ccc(Br)cc3)C2=O)C1=O` (stereo not given), for which the growth was 58.9% (inactive).
For the molecule `COc1ccc(SC2c3cc(OC)ccc3Oc3nc(N)c(C#N)c(N)c32)cc1` (stereo not given), the growth was 64.7% (inactive).
To `COc1c(F)ccc(C(=O)Nc2ccc3nc(NC(=O)C4CCCN(S(=O)(=O)c5cccc(Br)c5)C4)sc3c2)c1F` (stereo not given) belongs 80.6% (inactive).
Consider `COc1cc(C2CC(c3ccc(Oc4ccc(Cl)cc4)cc3)=NN2c2nc(-c3ccc(Cl)cc3)c(C#N)c(N3CCOCC3)n2)cc(OC)c1OC` (stereo not given), for which the growth is 102% (inactive).
Next, `CN1C(=O)/C(=C/c2ccc(C(=O)Nc3ncc(Cc4ccc(Cl)cc4Cl)s3)cc2)SC1=S`: 19.2% (inactive); `N#CC1=C(c2ccco2)Nc2c(c(-c3ccccc3)nn2-c2ccccc2)C12C(=O)Nc1ccc(Cl)cc12` (stereo not given): 43.8% (inactive).
To `O=C(COc1ccc(NC(=O)Nc2ccc(Cl)c(Cl)c2)cc1)N=Nc1c(O)[nH]c2ccc([N+](=O)[O-])cc12` belongs 92.4% (inactive); to `O=C(c1ccc(F)cc1)C(c1c[nH]c2ccccc12)c1c[nH]c2ccccc12`, 41.8% (inactive).
For the molecule `CN1C(=O)N(C)C2SC(N/N=C/c3ccc(F)cc3)=NC21` (stereo not given), the growth is -4.65% (active).
For the molecule `Fc1ccc(Nc2nnc(-c3c[nH]c4ccccc34)o2)cc1`, the growth was 44.8% (inactive).
Next, `O=c1[nH]n(C(=S)N/N=C/c2ccccc2Cl)c(=O)c2ccccc12`: -6.48% (active).
With `CCC(=O)c1cc(C(=O)OC)c2ccc3c4ccccc4ccc3n12`, the growth is 103% (inactive).
For the molecule `COc1ccc(C(=O)/C=C/c2cc(F)cc(C(F)(F)F)c2)cc1S(N)(=O)=O`, the growth was -4.63% (active).
To `Nc1nc(C(F)(F)F)cs1` belongs 102% (inactive); to `Cc1ccc(/C=C/C(=O)c2ccc(NC(=O)CSc3nnc(-c4c[nH]c5ccccc45)n3-c3ccccc3)cc2)c(C)c1`, 79.6% (inactive); to `Cc1cnc2ccc(Oc3ccccc3-c3ccccc3)nn12`, 107% (inactive).
Turning to `N#Cc1c(-c2ccc(F)cc2)nc(SCc2ccc(F)cc2)nc1N1CCNCC1`, the growth is -7.81% (active).
To `O=C(CSc1ccc(-c2ccc(Cl)cc2)nn1)Nc1ccc(Cl)c(C(F)(F)F)c1` belongs 32.7% (inactive); to `Cn1cc(-c2cc(N)n3nc(-c4c[nH]c5ccccc45)cc3n2)c2cc(Br)ccc21`, -18.3% (active).
To `c1n[nH]cc1-c1nc2ccc3[nH]ncc3c2c2c1CC1(CCOCC1)CC2` belongs 26.5% (inactive).
For `C[C@@H](Nc1c(C#N)cnc2ccc(-c3cnc4[nH]ncc4c3)cc12)c1ccccc1`, the growth was 35.2% (inactive).
For `COc1cc(NC(=O)c2cccc(C3CCc4c(cc(OC)c(OC)c4OC)O3)c2)cc(OC)c1OC` (stereo not given), the growth was 4.25% (active).
As for `O=c1oc2ccccc2cc1-c1csc(N=Nc2c(O)[nH]c3ccc(Br)cc23)n1`, the growth is 99% (inactive).
Consider `COc1sc(/C=N/NC(=O)c2[nH]c3ccc(Br)cc3c2-c2ccccc2)cc1Br`, for which the growth is -37.7% (active).
In the case of `Cc1cc(C)c2[nH]c(=O)c(C(c3nnnn3Cc3ccc4c(c3)OCO4)N3CCN(C)CC3)cc2c1` (stereo not given), the growth was 129% (inactive).
Next, `CC(=O)c1ccc2c(N)c(C(=O)Nc3ccc(C(F)(F)F)cc3)sc2n1`: 50% (inactive); `CC(=O)Nc1ccc(-n2cnc3cc(-c4ccc(O)cc4)ccc32)cc1C`: 26.6% (inactive); `O=c1[nH]c2ccccc2cc1CSc1cccc(Nc2nccc(-c3ccc4ccccc4c3)n2)c1`: 93.5% (inactive).
To `Nc1nnc(-c2c[nH]c3ncc(Br)cc23)c(-c2c[nH]c3ccc(Br)cc23)n1` belongs 11.2% (inactive); to `O=C(/C=C/c1ccc(-c2ccccc2)cc1)c1nc2ccccc2n1Cc1ccc(F)cc1`, 21.1% (inactive).
In the case of `COC[C@@H](CC(C)C)N=C1NC(=O)/C(=C/c2ccc3ncoc3c2)N1`, the growth is 1.03% (active).
In the case of `COc1ccc(C(=O)Nc2sc3c(c2C#N)CCC(=O)C3)cc1C(F)(F)F`, the growth was -12% (active).
On to `O=[N+]([O-])c1cccc(-c2nnc3c(/C=C/c4ccccc4O)nc4ccccc4n23)c1`, for which the growth was 52.5% (inactive).
Next, `COc1cc(C2CC(c3ccc(F)cc3)=Nc3c(N)nc(N)nc3N2)ccc1Oc1nc(Nc2ccc(F)cc2)nc(N(C)C)n1` (stereo not given): 14.4% (inactive); `Cc1ccc(NC(=O)[C@]23CCC(C)(C)CC2C2=CCC4[C@@]5(C)C[C@@H](O)[C@H](O)[C@@](C)(CO)C5CC[C@@]4(C)[C@]2(C)CC3)cc1` (stereo not given in full): -15.4% (active).
To `COc1ccc(N2N=C(c3ccc4c(c3)OCCO4)CC2c2cccc(NC(=O)CCCNS(=O)(=O)c3ccc(F)cc3)c2)cc1` (stereo not given) belongs 80.5% (inactive); to `Brc1ccc(-c2n(Cc3ccc4ccccc4c3)c(-c3ccccc3)c(-c3ccccc3)[n+]2Cc2ccc3ccccc3c2)cc1`, -5.57% (active).
Next, `COc1ccc2c(c1)N=C(C(=O)O)/C2=C/c1sc(Nc2ccc(O)cc2)nc1O`: 85.8% (inactive); `O=C(c1ccc(O)cc1)C1[C@H](c2ccc(Cl)cc2)[C@@H](c2ccccc2)NC12C(=O)Nc1ccc(Br)cc12` (stereo not given in full): -33.9% (active); `Cc1cc(=O)oc2cc(OCCCCOc3ccc(/C=C/C(=O)Nc4ccccc4[N+](=O)[O-])cc3)ccc12`: 101% (inactive).
